# CYP2C9 act = human CYP2C9 activators, primary screen, biochemical, luminescence; hit rate 1.4% among 96,000; activation factor at 5 µM; Cytochrome P450 2C9 (Homo sapiens), P11712; AID 1024, 2008; recombinant CYP2C9, luciferin-H conversion; stronger effect = higher value; factor 1 = untreated enzyme, 0 = blocked;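 active = activation factor of 2 or more for CYP2C9 at a 5 µM dose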;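 also: 0 = sulfaphenazole-blocked wells and 1 = vehicle-only wells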
# CYP2C19 activ = human CYP2C19 activators, primary screen, biochemical, luminescence. Cytochrome P450 2C19 (Homo sapiens), P33261. recombinant CYP2C19, luciferin-H EGE luminescence; stronger effect = higher value; 0 = fully inhibited enzyme, 1 = untreated enzyme. activation factor at 5 µM. 96,000 tested, under 10 active. AID 1025, 2008;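 active = activation factor of at least 2 at 5 µM in the primary screen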;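 also: 0 = wells with 2.5 mM tranylcypromine and 1 = vehicle-only wells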
# Target sequence (P33261 whole entry, looked up): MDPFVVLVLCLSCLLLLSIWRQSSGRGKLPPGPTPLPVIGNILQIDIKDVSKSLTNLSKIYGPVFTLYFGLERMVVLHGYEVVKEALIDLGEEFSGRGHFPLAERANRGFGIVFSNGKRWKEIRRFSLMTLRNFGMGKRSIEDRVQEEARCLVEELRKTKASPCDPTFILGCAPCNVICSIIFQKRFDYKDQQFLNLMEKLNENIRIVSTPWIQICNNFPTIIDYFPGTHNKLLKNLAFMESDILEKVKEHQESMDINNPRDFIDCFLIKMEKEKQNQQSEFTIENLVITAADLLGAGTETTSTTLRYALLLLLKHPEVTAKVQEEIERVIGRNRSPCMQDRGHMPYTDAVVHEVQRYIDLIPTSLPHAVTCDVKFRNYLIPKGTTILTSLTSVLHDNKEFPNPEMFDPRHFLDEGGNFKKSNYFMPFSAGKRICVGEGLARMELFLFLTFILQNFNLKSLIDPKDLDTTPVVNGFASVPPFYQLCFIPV
# CYP2C19 inhib = blockers of cytochrome P450 2C19 activity – biochemical, luminescence, ADME assay, primary screen. P33261. CYP2C19 Supersomes, luciferin-H EGE luminescence, 30 min. inhibition, % at 5 µM. hit rate 21% among 96,000. AID 778, 2007;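 active = CYP2C19 inhibition above a set limit at 5 µM in the primary screen, cut at about 50% in these data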;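 also: plate controls were negative control wells for no effect and 2.5 mM tranylcypromine positive control for full effect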
# Cav32 inh = Cav3.2 calcium influx blockers – cell-based, Fluo-4 calcium fluorescence, FDSS, MLSMR library, primary screen; Voltage-dependent T-type calcium channel subunit alpha-1H (Homo sapiens), O95180; Cav3.2-expressing cells; stronger effect = lower value; B-score at 10 µM; hit rate 4% among 100,000; AID 449739, 2010;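 active = single-dose well whose peak fluorescence ratio is a statistical outlier from its plate by either plate-standardised score or position-corrected B-score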
# CYP2C9 inhib = blockers of cytochrome P450 2C9 activity – biochemical, luminescence, ADME assay, primary screen. P11712. CYP2C9 Supersomes, luciferin-H conversion. inhibition, % at 5 µM. hit rate 20% among 96,000;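 active = blocking of liver enzyme CYP2C9 beyond about 50% at 5 µM, limit read from the data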
# * marks the source's active call; other numbers are inactive results; . = no result given. Only some compounds are listed: those with a hit (about 27% of all), similar ones and a draw of the others.
SMILES,CYP2C9 act,CYP2C19 activ,CYP2C19 inhib,Cav32 inh,CYP2C9 inhib
CCN(CC)S(=O)(=O)c1ccc(OC)c(NC(=O)c2cc([N+](=O)[O-])ccc2Cl)c1,0.7,0.9,5,1,32
COc1ccccc1CNS(=O)(=O)c1ccc(NC(C)=O)cc1,2.1*,0.2,77*,-1.5,-114
O=C(CN1C(=O)CC(c2ccccc2)=Nc2ccccc21)NCc1ccccc1,.,.,.,-0.79,.
CC(OC(=O)c1cccs1)C(=O)NCc1ccc2c(c1)OCO2 (stereo unspecified),0.3,0.6,38,0.51,67*
COc1cc(Cl)c(S(=O)(=O)N2CC(C)OC(C)C2)cc1Cl (stereo unspecified),1.7,0.2,84*,-0.74,-71
Cc1cc2nnc(SCCCCN3C(=O)c4ccccc4C3=O)n2c2ccccc12,2.9*,0.5,45,-2.4,-194
O=C(c1ccccc1F)N1CCN(c2ccccc2)CC1,0.7,0.5,50*,0.18,32
N#CC1=C(O)C(c2ccccc2)n2c1nc(=O)c1ccccc12 (stereo unspecified),0.6,0.9,12,1.2,42
CCCCn1c(=N)n(CC(O)COc2cccc(C)c2)c2ccccc21 (stereo unspecified),1,0.8,20,.,1
COc1ccc(C2CC(c3cccc(OC)c3)n3nc(N)nc3N2)cc1 (stereo unspecified),0.9,0.9,13,0.085,9
CCn1cc(Br)c(C(=O)N2CCN(c3ccccc3)CC2)n1,2.1*,0.2,85*,0.6,-112
COC(=O)c1cc(NC(=O)Cn2c(=O)cnc3ccccc32)cc(C(=O)OC)c1,0.1,0.8,19,0.088,89*
Cn1c(SCc2cccc(C(F)(F)F)c2)nnc1-c1ccco1,0.9,0.3,72*,0.9,14
CCN(CC(=O)Nc1ccc2c(c1)OCCO2)c1nc(-c2cccnc2)nc2ccccc12,0.4,0.3,66*,-1.5,56*
COCCn1c(SCCCc2ccccc2)nc2c1c(=O)[nH]c(=O)n2C,0.4,0.6,43,1.7,59*
COc1ccc(OC)c(S(=O)(=O)N2CCC(C(=O)N3CCN(Cc4ccccc4)CC3)CC2)c1,0.5,0.6,42,0.28,55*
CC(C)=CC(=O)Nc1ccc(Br)cc1,0.3,0.8,23,-0.61,73*
O=C(OCC(=O)N1c2ccccc2Sc2ccccc21)C1CC(=O)N(Cc2ccco2)C1 (stereo unspecified),0.1,0.3,70*,-1.7,89*
O=C1CC(c2ccc(S(=O)(=O)NCc3ccccc3)cc2)CN1 (stereo unspecified),1,1.1,-12,0.63,1
CCCCCCn1c(C(C)NC(=O)c2ccco2)nc2ccccc21 (stereo unspecified),0.4,0.6,42,-10*,56*
C#Cc1ccc([C@@H]2C=C(C(=O)N3CCN(Cc4ccccc4)CC3)O[C@H](OCCCCO)C2)cc1,.,.,.,-0.68,.
Cc1nc(N[C@@H](Cc2ccccc2)C(=O)O)c2oc3ccccc3c2n1,0.9,0.8,19,.,10
CC1CCC2(CC1)NC(=S)N(c1ccccc1)N2 (stereo unspecified),0.9,0.5,54*,0.57,9
CCOC(=O)N1CCN(C(=O)C(=O)Nc2ccc3nc4n(c(=O)c3c2)CCCCC4)CC1,0.5,0.7,28,0.71,52*
COC(=O)C1=C(CSc2nncn2C)NC(=O)NC1c1ccc(F)cc1 (stereo unspecified),1,1,-4,0.15,3
SMILES,CYP2C9 act,CYP2C19 activ,CYP2C19 inhib,Cav32 inh,CYP2C9 inhib
Fc1ccc(CN2CCCCCCC2)cc1,0.9,0.8,18,-0.87,7
CCOC(=O)N1CCC(NC(=O)C(NC(=O)C2CCCCC2)C(C)C)CC1 (stereo unspecified),1.1,1,-3,.,-9
COc1cccc(C(=O)Nc2c(C(N)=O)oc3ccccc23)c1,3.3*,0.9,6,.,-234
Cc1nn(CC(=O)NCc2cccnc2)c(=O)c2ccccc12,1,0.8,17,0.27,-4
Cc1ccc(-c2c(C#N)c(N)nc3c2CCCCC3)o1,0.5,0.5,53*,-1.9,50*
O=C1c2ccccc2C(=O)C12OC(c1ccccc1)C1(C(=O)c3ccccc3C1=O)C2c1cccc([N+](=O)[O-])c1 (stereo unspecified),.,.,.,-1.1,.
O=S(=O)(NC1CC2CCC1C2)c1ccc2c(c1)OCCO2 (stereo unspecified),0.2,0,97*,-0.98,78*
CCc1nc2ccccc2c(C(=O)OC2CCOC2=O)c1C (stereo unspecified),1.1,0.5,52*,.,-5
Cc1noc(C)c1CSc1nnc(-c2ccccc2)n1N,0.8,0.4,65*,-0.29,16
Cc1noc(C)c1CSc1nc2ccccc2n1CCc1ccccc1,0.4,0.4,63*,-4.1*,62*
CC(C)c1ccc(CN2CC(C(=O)O)CC2=O)cc1 (stereo unspecified),0.8,0.9,6,0.15,22
CCOc1cccc(-c2nnc(SCC(=O)Nc3cc(OC)cc(OC)c3)n2N)c1,0.9,1,1,0.75,7
CCC(C)n1c(=N)c(C#N)cc2c(=O)n3ccccc3nc21 (stereo unspecified),.,.,.,1.1,.
COc1ccccc1-c1cc(C(=O)NCCc2ccccc2)no1,3.7*,0.7,25,0.69,-268
N#Cc1c(-c2cccs2)cc(C2CC2)nc1SCC(N)=O,0.9,0.4,59*,-0.037,13
CN(C)CC(C)(C)NS(=O)(=O)c1ccc(Cl)cc1,1,0.4,56*,1.5,-5
CCCCN(CC)S(=O)(=O)N1CCC(C(=O)NCc2ccc(F)cc2)CC1,0.5,0.4,58*,-2,47
Cc1ccc(NC(=O)CC(=O)NCCN2CCOCC2)cc1,1.2,1.1,-15,0.69,-15
CC(C)Oc1ccc(CSc2nnc3n(C)c(=O)c4c5c(sc4n23)CCCC5)cc1,.,.,.,0.53,.
O=C(CSc1nnc(-c2cccnc2)n1-c1ccccc1)N1CCN(c2ccc(F)cc2)CC1,0.4,0.1,92*,4*,64*
CSCCNC(C)=O,1.1,1.1,-13,1.8,-15
C#CCn1c(=NC(=O)c2cccs2)sc2cccc(OCC)c21,0.3,0.9,5,-0.75,68*
COc1cc(-c2noc(CCCC(=O)NCc3ccco3)n2)cc(OC)c1OC,.,.,.,0.64,.
O=C(c1nn(Cc2ccccc2)c(=O)c2ccccc12)N1CCc2ccccc2C1,0.6,0.7,33,-4*,40
CSc1nnc(Cn2c(=O)sc3ccccc32)n1CCc1ccccc1,0.6,0.6,39,-1.2,45
O=C(O)C1CSC2(c3ccc4c(c3)OCCO4)CCC(=O)N12 (stereo unspecified),1,1.1,-5,1.1,4
CC(C)CCNC(=O)NC(=O)COc1ccccc1C#N,0.5,0.3,75*,-0.45,48
